The list is not random: actives were taken first. Their share in the collection is about 0.51%.
FMDV RLuc = shows antiviral activity in FMDV Renilla assay | FMDV replicon cells, Renilla luciferase signal | Potency, µM (highest dose often 57.5 µM), usual class: inhibitors | 120,000 tested, 0.32% active | AID 1745857; also: nearly all actives have a fitted effect of over 55% in size
FMDV FLuc = antivirals against foot and mouth disease virus | FMDV antiviral cell assay, firefly luciferase signal | Potency, µM (series often up to 57.5 µM), hits mostly inhibitors | 120,000 tested, 0.23% active; also: nearly all actives have a fitted effect of over 60% in size
Hits are given with their value; - = inactive; ? = inconclusive; [ ] = remark or other dose. Calls follow the shape of the full dose curve.

SMILES | FMDV RLuc | FMDV FLuc
CCOC(=O)COc1ccc2c(=O)c(Oc3ccccc3OC)coc2c1 | - | -
O=S(=O)(Nc1cccc2cccnc12)c1ccc(F)cc1 | 22.4µM | ?
O=C(Nc1ccc(C(F)(F)F)cc1)C1CCN(c2nc3ccccc3o2)CC1 | ? | -
O=C(CSc1nc2nccnc2c(=O)n1CCc1ccccc1)Nc1ccccc1 | - | -
CCN(Cc1ccc(OC)cc1)Cc1cc(=O)oc2ccc(C)cc12 | - | -
Cc1cnc(NC(=O)CCc2ncc(-c3ccc(F)cc3)o2)s1 | - | -
COc1ccc(Nc2cc(C)nc(Nc3ccc(NC(=O)C4CCCCC4)cc3)n2)cc1 | 28µM | ?
O=C(OC/C=C/c1ccccc1)c1cc2ccccc2[nH]1 | - | -
CC(C)CCn1c(C2CC(=O)N(Cc3ccc(F)cc3)C2)nc2ccccc21 (stereo not given) | 18µM | 18µM
CCN1CCc2nc3sc(C(=O)Nc4cccc(Cl)c4C)c(N)c3cc2C1 | 7.1µM | 13µM
CCNc1oc(/C=C/c2cccc(OC)c2)nc1C#N | - | -
COc1ccc(Cc2nc(C)c(-c3ccccc3)s2)cc1OC | 10µM | ?
N#Cc1c(NC(=O)c2nn(-c3ccccc3)c(=O)c3ccccc23)sc2c1CCCC2 | - | -
Cc1cc(C)cc(C(=O)C(C#N)C(=O)NC2CCCCC2)c1 (stereo not given) | - | -
CC(=O)c1ccc(Oc2nc(C)nc3c2oc2ccccc23)cc1 | 2.8µM | ?
Cc1cccc(C)c1NC(=O)CN(C)Cc1cc(=O)oc2c(C)c(O)ccc12 | - | -
CCOC(=O)COc1ccc2c(=O)c(Oc3ccc(Br)cc3)c(C)oc2c1 | - | -
Cc1ccccc1C(=O)Nc1nc(-c2ccc(Br)cc2)ns1 | 35µM | ?
CCCCNCc1ccc(-c2ccc(C(=O)O)cc2)o1 | - | -
O=S(=O)(c1ccccc1)c1nc(-c2cccs2)oc1N1CCCCC1 | - | -
CC(=O)c1cccc(NC(=O)Nc2cccc(Br)c2)c1 | - | -
CCOC(=O)c1[nH]c(C)c(C(=O)NCc2ccc(F)cc2)c1C | - | -
COc1ccc(N2CCN(S(=O)(=O)c3csc(C(N)=O)c3)CC2)cc1 | - | -
CCCCN(Cc1ccccc1)c1ccc(NS(=O)(=O)c2c(C)cc(C)cc2C)cc1C(=O)O | - | -
COc1ccccc1NC(=O)Cc1nn(C)c(=O)c2ccccc12 | 10µM | 10µM
SMILES | FMDV RLuc | FMDV FLuc
CCOC(=O)Cn1nc(C)c(NC(=O)COc2ccccc2)c1C | - | -
Nc1c(Cl)cc(NC(=O)c2cnc3ccccc3n2)cc1Cl | - | -
CCN(Cc1cccs1)C(=O)CCl | - | -
CC(C)NS(=O)(=O)c1ccc(Cl)c(C(=O)NCc2ccc(-c3nc4ccccc4s3)o2)c1 | 14µM | ?
CCn1c(C)c(/C=C/c2cc[n+](C)cc2)c2ccccc21 | 14.1µM | ?
Cc1ccc2[nH]c(C)c(/C=C/c3cc[n+](C)cc3)c2c1 | 11µM | 13µM
O=C(c1ccc(Cl)cc1)N1CCN(c2nc3ccccc3s2)CC1 | - | -
O=C(CCc1ccccc1)NC1CCN(c2ccccc2S(=O)(=O)C(F)(F)F)CC1 | ? | -
Cc1ccc(Nc2nc(CN3CCN(S(=O)(=O)c4cc(C)ccc4C)CC3)cs2)cc1 | 8.91µM | ?
CCc1ccc(C(=O)Nc2ccc3oc(C)nc3c2)cc1 | 10µM | -
Cc1cccc(NC(=O)CCl)c1 | 31.6µM | ?
Cc1ccc(/C(=N/O)c2oc3ccc4c(C)cc(=O)oc4c3c2-c2ccccc2)cc1 | -[1.06 µM] | ?
COC(=O)c1ccc(NC(=O)CCc2c(C)nc3cc(-c4cccc(F)c4)nn3c2C)cc1 | - | ?
CCOC(=O)N1CCc2c(sc(NCc3ccc(OCC)cc3)c2C(=O)Nc2ccc(OC)cc2OC)C1 | - | 25.1µM
O=C(COC(=O)c1ccccc1-c1ccc(C(F)(F)F)cc1)c1ccc([N+](=O)[O-])cc1 | - | -
COCc1cccc(C(=O)NC(C)c2cccc(OC(F)F)c2)c1 (stereo not given) | - | -
C=C(C)COc1cccc(C(=O)Nc2ccccc2)c1 | - | -
NC(=O)NNC(=S)NC12CC3CC(CC(C3)C1)C2 | - | -
CC(Oc1ccc(F)cc1)C(=O)Nc1nc(-c2ccc(F)cc2)ns1 (stereo not given) | 22µM | 22µM
CCCCNC(=O)c1cc2n(n1)CCCN(Cc1ccc(C)cc1)C2=O | - | -
CCCS(=O)(=O)NCc1cccc(COC(C)(C)C)c1 | - | -
O=C(c1cc(-c2csc(-c3ccccc3)n2)c[nH]1)N1CCCC1 | - | -
Cc1ccc2cc(CN(c3ccccc3)S(C)(=O)=O)c(=O)[nH]c2c1 | - | -
O=C(/C=C/c1ccc(Cl)c(Cl)c1)c1ccccc1OC(F)F | - | -
COCCN1CCCNCC1 | -[1.06 µM] | -
SMILES | FMDV RLuc | FMDV FLuc
Cc1ccc(C)c(NC(=O)COC(=O)c2ccc3ccccc3n2)c1 | - | -
CCc1ccc2c(CSc3nc4nc(C)cc(C)n4n3)cc(=O)oc2c1 | - | -
CCc1ccc(NC(=O)c2sc3nc4c(cc3c2N)CN(C(C)C)CC4)cc1 | 25µM | -
CCCCc1nc(NCc2ccncc2)c(C#N)c2c1CCCC2 | - | ?
O=C(Nc1ccccn1)c1cc(-c2ccco2)nc2ccccc12 | - | -
C=C(C)COc1cc(O)c2c(=O)cc(-c3ccccc3)oc2c1 | - | -
CCNC(=O)C(C)NC(=O)c1cc2ccccc2oc1=O (stereo not given) | - | -
Cc1ccc(C2=NC(C(F)(F)F)(C(F)(F)F)c3c(n(-c4ccccc4)c(=O)[nH]c3=O)N2)cc1 | - | -
CCN(Cc1nc2cc(Cl)ccc2c(=O)[nH]1)C(=O)c1cc(Cl)c2c(c1)OCO2 | - | -
N#Cc1c(NC(=O)c2ccnn2C(F)F)sc2c1CCCCC2 | 5.01µM | ?
CC(=O)N1CCC2(CC1)Oc1ccccc1C1CC(c3cccc(OC(F)F)c3)=NN12 (stereo not given) | - | -
COc1ccc(CNC(=O)c2nc(-c3ccccc3)oc2C)cc1OC | 17.8µM | ?
CCCS(=O)(=O)c1ncc(Cl)c(C(=O)N(Cc2ccccc2)Cc2ccco2)n1 | - | 22.4µM
Cc1nc2cc(NC(=O)c3ccc(C(C)(C)C)cc3)ccc2o1 | 4.5µM | 7.9µM
CC(C(=O)Nc1sc2c(c1C#N)CCCCC2)n1cnc2c1c(=O)n(C)c(=O)n2C (stereo not given) | 14µM | ?
Cc1ccccc1C(=O)NC12CC3CC(CC(C3)C1)C2 | - | -
O=C(CN1CCN(c2ccc(C(F)(F)F)cn2)CC1)NC1CCCCC1 | ? | 28.2µM
Cc1ccc2c(Cl)cc(Cl)c(OCc3nccn3C(F)F)c2n1 | - | -
CCn1c(NCc2ccccc2)nc2c1c(=O)n(C)c(=O)n2C | - | -
COc1cccc(CNC(=O)Cn2ccc3cc(S(=O)(=O)N4CCCC4)ccc32)c1OC | - | -
Clc1ccc(-n2cc(-c3ccccc3)cc2-c2ccccc2)cc1 | - | -
COc1ccccc1OCCn1cc(C(=O)C2CC2)c2ccccc21 | - | -

Screens: PubChem, National Center for Advancing Translational Sciences (NCATS)
